Among the data in PubChem BioAssay AID624117 (National Center for Advancing Translational Sciences (NCATS), 2012) are Potency values, retold here.

Inconclusive results are not listed. Entries that show only a call come without a potency. Calls of active or inactive are those of the source. The call rests on the fitted dose curve; in most records, active means well fitted curve in the direction sought with a large enough effect; inconclusive means small, poorly fitted or top-dose-only effect, or another doubt; inactive means no such curve, though single readings can be large or run the other way.
Potency means the concentration at half of the fitted maximal effect.

This test in a line: qHTS Assay for Rab9 Promoter Activators: Hit Validation Using Renilla Luciferase Read-Out. Conditions: Huh7 NPC1 promoter Renilla luciferase reporter, 24 h; series mostly up to 76.9 µM. The procedure, abridged: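 Huh7 cells stably carrying NPC promoter-luciferase, 1,500 cells/well, exposed to compound for 24 h at 37 deg C. Luminescence read 10 min after […] addition; validation of firefly-read primary hits.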
On the technique in general: In qHTS, concentration-response curves come from the screen itself.
`S=C1NCN(CCc2ccccc2)CN1Cc1ccccc1`: the Potency result was “inactive”.

For `Cc1nnc2n(c1=O)N=C(c1ccc(Cl)cc1)CS2`, the Potency result is “inactive”.

Consider `Cc1ccc(C)c(Nc2cc(C)nc3ncnn23)c1`, for which the Potency result was “inactive”.

As to `Nc1c(N(CCO)C(=O)/C=C/c2ccco2)c(=O)[nH]c(=O)n1Cc1ccccc1`, the Potency entry was “inactive”.

On to `CC(=O)NC(CCCN1C(=O)c2ccccc2C1=O)c1nnn(C)n1` (stereo not drawn), for which the Potency result is “inactive”.

As for `COc1ccc(C(c2nnnn2CCc2ccccc2)N2CCN(C3CCCC3)CC2)cc1` (stereo not drawn), the Potency entry is “inactive”.

In the case of `COC(=O)CSc1nc2cc3c(cc2cc1C#N)OCO3`, the Potency entry is “inactive”.

`CCOC(=O)c1cc2sccc2n1CC(=O)N1CCCc2ccccc21`: the Potency entry is “inactive”.

Regarding `COc1ccc(-c2nnc(SCC(=O)/C(C#N)=C(\C)N)o2)cc1`, the Potency entry is “inactive”.

Turning to `CC(C)C(NC(=O)c1ccc([N+](=O)[O-])cc1Cl)C(=O)N1CCCC1` (stereo not drawn), the Potency entry was “inactive”.

Turning to `COc1ccc(NC(=S)NNC(=O)c2cccs2)cc1`, the Potency entry was “inactive”.

As for `COc1ccc(NC(=O)CSc2ccc([N+](=O)[O-])cc2)cc1S(=O)(=O)N1CCOCC1`, the Potency result is “inactive”.

In the case of `Cc1ccc(S(=O)(=O)/N=C(/Nc2ccccn2)c2ccc(Cl)cc2)cc1`, the Potency was 20.7 µM (active).

With `NC(=O)C(=O)NN=C1C2CC3CC(C2)CC1C3`, the Potency entry was “inactive”.

For the molecule `CN(C)/C=N/c1c(C#N)cnn1-c1nc2ccccc2s1`, the Potency entry is “inactive”.

Consider `COc1ccc(C(=O)OCC(=O)N2CCCC2=O)c(OC)c1`, for which the Potency result was “inactive”.

`Cc1ccc(NC(=O)COC(=O)C2C3CC4OC(=O)C2C4C3)cc1Cl` (stereo not drawn): the Potency entry is “inactive”.

Turning to `COc1ccc(/C=C\C(=O)c2c(O)ccc3c(C)cc(=O)oc23)cc1OC`, the Potency result is “inactive”.

For the molecule `CC(Sc1nnc(C(F)(F)F)n1C)C(=O)Nc1ccc(S(N)(=O)=O)cc1` (stereo not drawn), the Potency entry is “inactive”.

With `O=C(C1COc2ccccc2O1)N1CCN(S(=O)(=O)c2ccccc2)CC1` (stereo not drawn), the Potency result is “inactive”.

For `Cc1ccc2nc(NC(=O)CCn3cccc3)sc2c1`, the Potency result was “inactive”.

Regarding `CC(C)(C)NC(=S)NNC(=O)c1ccc2ncccc2c1`, the Potency result was “inactive”.

On to `CC(=O)[C@@H]1[C@@H](C(=O)c2ccc(C)cc2)[C@]2(C(=O)Nc3ccccc32)[C@H]2C=Cc3cc(F)ccc3N12`, for which the Potency entry is “inactive”.

In the case of `CCN(C(=O)COC(=O)c1ccc(C=O)cc1)c1c(N)n(Cc2ccccc2)c(=O)[nH]c1=O`, the Potency result is “inactive”.

Regarding `Cc1ccc(N=Cc2sc(O)c3ccccc23)c(C)c1`, the Potency result is “inactive”.

Regarding `Cc1nc2sc(C(=O)OC(C)C)c(N)c2c(C)c1C`, the Potency result was “inactive”.

For `Nc1ccc(C(=O)Nc2ccccc2N)cc1`, the Potency was 8.23 µM (active).

With `COC(=O)c1cn(NC(=O)C2CCCCC2)c(=O)c2ccccc12`, the Potency result is “inactive”.

For the molecule `O=C(NCCc1ccccc1)c1cc2ncc(Br)cn2n1`, the Potency entry was “inactive”.

For the molecule `COC(=O)c1ccc(NC(=O)c2ccc3nc(C)sc3c2)cc1`, the Potency result was “inactive”.

For the molecule `CCOCC(=O)Nc1c(C(=O)Nc2ccc3c(c2)OCCO3)oc2ccccc12`, the Potency entry was “inactive”.

On to `COc1ccc([N+](=O)[O-])cc1COc1ccc2c(-c3ccccc3)cc(=O)oc2c1`, for which the Potency result is “inactive”.

With `CC1=C(C(=O)OC2CCCC(C)C2)C(c2ccccc2)NC(=O)N1` (stereo not drawn), the Potency entry was “inactive”.

With `Cc1ccc(NC(=O)Nc2cccc3ccccc23)cc1`, the Potency result was “inactive”.

Consider `CCN(Cc1nc2cc(Cl)ccc2c(=O)[nH]1)C(=O)C1CC(=O)N(c2cccc3ccccc23)C1` (stereo not drawn), for which the Potency result was “inactive”.

`CCC(=O)NC(=S)Nc1ccc(N2CCOCC2)cc1`: the Potency result was “inactive”.

Turning to `O=C(c1cccc(Oc2ccc([N+](=O)[O-])cc2)c1)N1CCOCC1`, the Potency result is “inactive”.

`COc1ccc(C2(CNC(=O)/C=C/c3ccco3)CCCC2)cc1OC`: the Potency result is “inactive”.
